HttQ103 aggreg = qHTS Multiplex Assay to Identify Dual Action Probes in a Cell Model of Huntington: Aggregate Formation (GFP); PC12 HttQ103-GFP aggregates, Acumen cytometry, 40 h; Potency, µM (series often up to 46.1 µM), actives largely listed as inhibitors; 220,000 compounds, 1.1% hits; AID 1688, 2009; further: nearly all actives have a fitted effect of over 60% in size
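Quantitative HTS on tebufenozide-induced (100 nM) PC12 cells stably expressing polyQ103 Huntingtin exon 1–GFP. Reduction of bright GFP aggregates, detected by laser scanning cytometry after lysis, identified actives across the titration.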
MBNL1-CUG inh = qHTS Assay for Inhibitors of MBNL1-poly(CUG) RNA binding; Muscleblind-like protein 1 (Homo sapiens), Q9NR56; TR-FRET MBNL1-His/biotin-(CUG)12 binding, 665/545 ratio; Potency, µM (titrated, usually from 57.5 µM), hits mostly inhibitors; 280,000 compounds, 0.036% hits; AID 2675, 2010; active means well fitted inhibition curve with a large enough effect in the signal ratio, with a control signal flat, not every such curve was filed as active; inconclusive means small, poorly fitted or top-dose-only effect, or effect the other way, or a change in a side signal; inactive means no such curve, though single readings can be large or run the other way; the % refers to the signal ratio
Target sequence (Q9NR56 whole entry, looked up): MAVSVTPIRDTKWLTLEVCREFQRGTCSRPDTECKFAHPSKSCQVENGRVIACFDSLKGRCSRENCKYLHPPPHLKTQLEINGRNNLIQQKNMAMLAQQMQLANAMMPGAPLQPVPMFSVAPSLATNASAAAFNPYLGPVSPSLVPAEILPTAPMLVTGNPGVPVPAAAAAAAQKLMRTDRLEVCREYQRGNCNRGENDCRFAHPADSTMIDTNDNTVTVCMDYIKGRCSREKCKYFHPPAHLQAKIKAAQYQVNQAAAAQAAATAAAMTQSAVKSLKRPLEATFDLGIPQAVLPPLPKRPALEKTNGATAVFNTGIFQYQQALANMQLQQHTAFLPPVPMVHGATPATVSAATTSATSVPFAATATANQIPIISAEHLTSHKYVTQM
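His-tagged MBNL1 binding to biotinylated (CUG)12 RNA was measured by TR-FRET using terbium anti-His antibody (0.055 ng/ul final) and streptavidin-XL665 (5 nM final). Compounds were titrated 92 nM to 58 uM; 60 min at room temperature.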
HTT cytoprotect = qHTS Multiplex Assay to Identify Dual Action Probes in a Cell Model of Huntington: Cytoprotection (ATP). PC12 HTT-Q103 induced, cytoprotection, ATP luminescence, 40 h. Potency, µM (highest dose often 56.4 µM), usual class: activators. 230,000 compounds, 0.14% hits. AID 1471, 2008; further: nearly all actives have a fitted effect of over 45% in size
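ATP quantification (ATPlite) reports survival of PC12 cells in which tebufenozide, 100 nM final, switches on Htt exon 1 with 103 glutamines linked to GFP; compounds are titrated.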
Lamin A splicing = qHTS Assay for Modulators of Lamin A Splicing; 200,000 compounds, 0.01% hits; AID 1487, 2009; HeLa LMNA splicing GFP/RFP minigene ratio, 48 h; Potency, µM (highest dose often 46.1 µM), hits mostly inhibitors; active means well fitted inhibition curve with a large enough effect in the signal ratio, with a control signal flat, not every such curve was filed as active; inconclusive means small, poorly fitted or top-dose-only effect, or effect the other way, or a change in a side signal; the % refers to the signal ratio
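S3 HeLa stable clones carrying a lamin A-EGFP splicing minigene plus DsRed2 were seeded at 600 cells/well in Opti-MEM with 2% FBS, pin-dosed and incubated 48 h at 37°C. Acumen cytometry (488 nm) gave the GFP/RFP total-intensity ratio.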
CBFb RUNX1 block = qHTS Assay for Compounds Blocking the Interaction Between CBF-beta and RUNX1 for the Treatment of Acute Myeloid Leukemia; Potency, µM (top dose mostly 59.8 µM), most hits filed as inhibitors; AlphaScreen CBFb-His/RUNX1-biotin binding, biochemical; Runt-related transcription factor 1 (Homo sapiens) + Core-binding factor subunit beta …; 230,000 tested, under 10 active
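CBFb-His/RUNX1-biotin, 30 nM each, preincubated 20 min RT; compound 15 min RT; Ni + streptavidin beads 50 ng each, 90 min RT; AlphaScreen read.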
NPSR antagonist = qHTS Assay for Antagonists of the Neuropeptide S Receptor: cAMP Signal Transduction. AID 1461, 2008. CHO-NPSR cells, cAMP TR-FRET, antagonist mode. Potency, µM (doses to about 38.3 µM), hits mostly inhibitors. 220,000 compounds, 1% hits; further: nearly all actives have a fitted effect of over 50% in size
Target sequence (Q6W5P4 whole entry, looked up): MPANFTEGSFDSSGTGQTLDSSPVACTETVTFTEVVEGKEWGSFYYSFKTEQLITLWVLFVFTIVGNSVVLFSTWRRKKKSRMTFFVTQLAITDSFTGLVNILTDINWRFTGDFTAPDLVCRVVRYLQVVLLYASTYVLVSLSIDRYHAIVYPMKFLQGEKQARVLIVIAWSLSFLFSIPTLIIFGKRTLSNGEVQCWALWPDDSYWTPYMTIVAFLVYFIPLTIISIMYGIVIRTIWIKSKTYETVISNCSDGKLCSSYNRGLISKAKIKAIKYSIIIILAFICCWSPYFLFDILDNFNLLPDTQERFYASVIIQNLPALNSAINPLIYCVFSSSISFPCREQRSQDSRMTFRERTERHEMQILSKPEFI
Hits are given with their value; i = inactive; ? = inconclusive; nt = no result given; [ ] = dose if it differs, or a comment. Hits are enriched below; roughly 1.1% of the tested compounds scored in any of these assays. Unless noted, the call rests on the fitted dose curve; in most records, active means well fitted curve in the direction sought with a large enough effect; inconclusive means small, poorly fitted or top-dose-only effect, or another doubt; inactive means no such curve, though single readings can be large; an effect the other way counts as inactive or inconclusive.

SMILES | HttQ103 aggreg | MBNL1-CUG inh | HTT cytoprotect | Lamin A splicing | CBFb RUNX1 block | NPSR antagonist
Cc1[nH]c2ccccc2c1/C=C/c1cc[n+](C)cc1 | ? | ? | i | ? | i | 10µM
CCOC(=O)c1c(-c2ccc(C)s2)csc1NC(=O)c1ccco1 | i | i | i[10 µM] | i | i | 7.9µM
CC(C)C(C)C | nt | nt | i | nt | ? | nt
O=C(O)/C(=C\c1ccncc1)c1cccc2ccccc12 | nt | nt | i[10 µM] | nt | nt | nt
O=C(NC(=S)Nc1ccccc1O)c1ccc(-c2ccc(Cl)cc2)o1 | 11µM | i | i | ? | i | i
Cc1ccc(Nc2nc(NCc3ccco3)c3ccccc3n2)cc1 | 11µM | i | i | ? | i | i
Cc1cc(C(C)(C)C)oc1C(=O)N(CC(=O)NC1CCCC1)Cc1ccccc1Cl | ? | i | i[10 µM] | ? | i | 7.9µM
COCCOC(=O)c1[nH]c2c(c1C)C(=O)C(C(=O)OC)C(C)C2 (configuration not stated) | i | i | i | i | i | i
Cc1ccccc1NC(=O)CCC(=O)N/N=C/c1cc([N+](=O)[O-])ccc1O | 12.6µM | ? | nt | ? | i | i
O=C(N/N=C/c1cc([N+](=O)[O-])ccc1O)c1ccc2c(c1)OCCO2 | 14.1µM | nt | i[10 µM] | ? | ? | i
O=[N+]([O-])c1cccc(/C=N\NC2=CS(=O)(=O)C=C2)c1 | nt | nt | i[10 µM] | nt | nt | nt
CN1CCN(C2=Cc3ccccc3Sc3cc(F)c(Cl)cc32)CC1 | ? | i | i[10 µM] | i | i | ?
COCc1cc(C)nc(SCC(=O)Nc2cccc(C)c2C)c1C#N | i | i | i[10 µM] | i | i | ?
COc1cccc(-n2nc(C(N)=O)c(O)cc2=O)c1 | i | i | i | nt | i | i
COc1ccccc1-c1nnc(SC(C(=O)c2c[nH]c3ccccc23)c2ccccc2)n1C (configuration not stated) | 2.8µM | i | 4.5µM | ? | i | ?
CN(C)c1cc[n+](CC(=O)Nc2c(Cl)cc(Cl)cc2Cl)cc1 | i[9.22 µM] | ? | i[10 µM] | ? | i | i
FC(F)(F)c1cccc(N2CCN(C(=S)NC3CCCC3)CC2)c1 | ? | ? | i[10 µM] | ? | i | i
CC1Cc2ccccc2N1C(=O)CSc1nnc(NC(=O)Cc2cccs2)s1 (configuration not stated) | i | i | i[10 µM] | i | i | 13µM
Cc1cc(N2C(=O)C(O)=C(C(=O)c3ccc(C)o3)C2c2cccs2)no1 (configuration not stated) | i | i | i[0.074 µM] | i | i | 7.9µM
CCOC(=O)c1c(S(=O)(=O)N2CCC(C(=O)Nc3cccc(C#N)c3)CC2)c(C)n(C)c1C | nt | nt | nt | i | nt | nt
COc1cccc(-c2nnc(SC(C(=O)c3c[nH]c4ccccc34)c3ccccc3)n2C)c1 (configuration not stated) | ? | nt | nt | ? | i | i
O=C(NCC1CCCO1)C(c1cccs1)N(Cc1ccccc1Cl)C(=O)c1ccc(-c2ccccc2)[nH]1 (configuration not stated) | i | i | i[10 µM] | ? | i | i
CCOc1ccc(C(=O)Nc2ccc(C(=O)OCc3cc(=O)n4nc(CC)sc4n3)cc2)cc1 | nt | nt | nt | i | nt | nt
CCc1ccc2nc(N3C(=O)C(O)=C(C(=O)c4ccco4)C3c3cccs3)sc2c1 (configuration not stated) | i | i | i[10 µM] | ? | i | 10µM
O=S(=O)(Nc1cccnc1)c1cccc2cccnc12 | nt | nt | i | nt | nt | nt
SMILES | HttQ103 aggreg | MBNL1-CUG inh | HTT cytoprotect | Lamin A splicing | CBFb RUNX1 block | NPSR antagonist
CCCN(Cc1cc2cccc(C)c2[nH]c1=O)C(=O)c1cccc(OC)c1 | nt | nt | i[0.074 µM] | nt | nt | nt
Cc1c(C)c2c(c(C)c1O)CCC(C)(COc1ccc(Cc3sc(=O)[nH]c3O)cc1)O2 (configuration not stated) | nt | nt | i | nt | i | nt
COC(=O)c1c(NC(=O)c2cccnc2)sc(C)c1C | i | i | i[10 µM] | i | i | i
COC(=O)C1C(=O)c2c([nH]c(C(=O)OC3CCCCCC3)c2C)CC1C (configuration not stated) | 0.001µM | i | nt | i | i | i
CN1CCN(C2=Cc3ccccc3Sc3cc(F)c(F)cc32)CC1 | 20µM | i | i[10 µM] | i | i | ?
Cc1ccc(S(=O)(=O)c2c(N)n(Cc3ccco3)c3nc4ccccc4nc23)cc1C | 13µM | i | i | ? | i | ?
Cc1cccc(NC(=O)CSc2nc(C)c(CC(=O)c3ccc(Br)cc3)c(C)c2C#N)c1C | i | i | i | i | i | 6.3µM
Cc1ccc(-c2nn(-c3ccccc3)cc2/C=N/NC(=O)CSc2nnc(C)n2-c2ccccc2)cc1 | ? | i | i | ? | i | i
O=C1CC(SC(=Nc2ccccc2)Nc2ccccc2)C(=O)N1c1ccc(Cl)c(Cl)c1 (configuration not stated) | i | i | nt | ? | i | i
CCCN1C(=O)/C(=C/c2c(N3CCNC(=O)C3CC(=O)OCC)nc3c(C)cccn3c2=O)SC1=S (configuration not stated) | i[9.22 µM] | i | i[10 µM] | nt | i | 13µM
C[n+]1cn(CC(O)COCc2ccccc2)c2ccccc21 (configuration not stated) | i | i | i | i | i | i
CC(C)C[C@H](NC(=O)c1nc[nH]c1C(=O)NC1CCN(C(=O)OC(C)(C)C)CC1)C(=O)OC(C)(C)C | i[9.22 µM] | i | i[10 µM] | nt | i | ?
CCCCCCC(C)n1[nH]c(=O)c2c(C)cc(=O)[nH]c21 (configuration not stated) | 11µM | i | i[0.074 µM] | i | i | i
N#Cc1c(NC(=O)Cn2c(=O)oc3ccccc32)oc(-c2ccccc2)c1-c1ccccc1 | 20µM | i | i | i | i | i
Cc1ccccc1C(=O)Nc1sc(C)c(C)c1C(=O)c1ccccc1 | i | i | i | ? | i | i
Nc1ncnc(N2CCc3ccccc32)c1[N+](=O)[O-] | 2.5µM | i | i | nt | i | i

Screening data as filed in PubChem BioAssay.
